# Reference: the supplement of paper PMC5662767
# Structures can show the parent of a compound that is named as a salt.
# Tested on: Drosophila S2 cl14 SmoIP sensor cells
# Experiment: normalized SmoIP GFP fluorescence (untreated unstimulated = 0%, untreated Hh-stimulated = 100%); higher = more Smo activation sensor fluorescence
# Conditions: compound concentration: 2 uM, 24 h
# [1] = stimulation: Hh conditioned medium (+Hh)
# [2] = stimulation: mock conditioned medium (-Hh)
# 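Also: flow cytometry read-out as median GFP intensity of gated cells, compounds added 30 min before Hh-conditioned or mock medium, mock-treated cells serving as unstimulated baseline.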
Structure (SMILES),normalized SmoIP GFP fluorescence [1],normalized SmoIP GFP fluorescence [2]
Nc1nc(Nc2ccc(S(N)(=O)=O)cc2)nn1C(=O)c1c(F)cccc1F,205%,67.9%
CC(C)c1noc(N2CCC(COc3ccc(-c4ccc(S(C)(=O)=O)cc4)nc3)CC2)n1,110%,-3.09%
CN1CCN(S(=O)(=O)c2ccc(-c3cnc(N)c(C(=O)Nc4cccnc4)n3)cc2)CC1,112%,1.21%
COc1ncc(-c2ccc3nccc(-c4ccnnc4)c3c2)cc1NS(=O)(=O)c1ccc(F)cc1F,57.4%,-10.6%
O=C1CN2Cc3c(ccc(Cl)c3Cl)N=C2N1 [anagrelide-hydrochloride],108%,-2.31%
NC1(Cc2ccc(Cl)cc2)CCN(c2ncnc3[nH]ccc23)CC1,115%,8.36%
CC(C)(C)c1cc(NC(=O)Nc2ccc(-c3cn4c(n3)sc3cc(OCCN5CCOCC5)ccc34)cc2)no1,110%,8.79%
CCCNC(=O)Nc1ccc(Oc2ncnc3cc(OC)c(OC)cc23)cc1Cl,105%,-6.51%
Cc1ccc(C(=O)Nc2ccc(CN3CCN(C)CC3)c(C(F)(F)F)c2)cc1C#Cc1cnc2[nH]ncc2c1,104%,3.88%
CN1CCN2c3ccccc3Cc3ccccc3C2C1 (stereo not drawn) [Mianserin-hydrochloride],115%,4.04%
CCN(CC)CCNC(=O)c1c(C)[nH]c(/C=C2\C(=O)Nc3ccc(F)cc32)c1C [Sunitinib-Malate-(Sutent)],182%,90.8%
CN(C)CC(c1ccc(O)cc1)C1(O)CCCCC1 (stereo not drawn) [desvenlafaxine-succinate],103%,-5.38%
Cc1nc(NC(=O)N2CCC[C@H]2C(N)=O)sc1-c1ccnc(C(C)(C)C(F)(F)F)c1,102%,-1.23%
Cn1c(=O)c2[nH]cnc2n(C)c1=O [Aminophylline(Truphylline)],98.8%,-6.51%
C=CC(=O)Nc1cccc(Oc2nc(Nc3ccc(N4CCN(C)CC4)cc3OC)ncc2Cl)c1,96.5%,19.1%
O=C(Nc1ccc(S(=O)(=O)Nc2ccccc2Cl)c(Cl)c1)c1ccccn1,131%,3.4%
CCCCOc1ccc(C(=O)Nc2ccc(F)cc2F)cc1,99.9%,-2.08%

Structure (SMILES),normalized SmoIP GFP fluorescence [1],normalized SmoIP GFP fluorescence [2]
CC1=C(/C=C/C(C)=C/C=C/C(C)=C\C(=O)O)C(C)(C)CCC1 [Isotretinoin],106%,-7.27%
C[C@H]1COC2=C1C(=O)C(=O)c1c2ccc2c1CCCC2(C)C [Cryptotanshinone],115%,-9.22%
Cn1nnc2c(C(N)=O)ncn2c1=O [Methazolastone],110%,3.18%
C[C@@H](Oc1cc(-n2cnc3ccc(CN4CCN(C)CC4)cc32)sc1C(N)=O)c1ccccc1C(F)(F)F,113%,17.7%
Cc1c(Nc2ncccc2C(=O)O)cccc1C(F)(F)F [flunixin-meglumin],123%,-12.6%
CCCCN(Cc1ccc(C(=O)NO)cc1)C(=O)Nc1ccccc1 [nexturastat-a],105%,6.74%
COc1cc2nccc(Oc3ccc(NC(=O)Nc4cc(C)on4)c(Cl)c3)c2cc1OC,111%,1.89%
COC(=O)N[C@@H](C)CNc1nccc(-c2cn(C(C)C)nc2-c2cc(Cl)cc(NS(C)(=O)=O)c2F)n1,170%,48.8%
CCCC(CCC)C(=O)O [Sodium-valproate],110%,-4.68%
Cc1cc(Nc2cc(N3CCN(C)CC3)nc(/C=C/c3ccccc3)n2)n[nH]1,136%,23.8%
CCN(CC)CCCCNc1ncc2cc(-c3cc(OC)cc(OC)c3)c(NC(=O)NC(C)(C)C)nc2n1,123%,8.79%
Cc1cc(Nc2nc(N[C@@H](C)c3ccc(F)cc3)c(C#N)cc2F)n[nH]1,109%,-9.04%
C1=C/COCc2cc(ccc2OCCN2CCCC2)Nc2nccc(n2)-c2cccc(c2)COC/1 [pacritinib-sb1518],114%,1.72%
CC(C)c1cc(C(C)C)c(CC(=O)NS(=O)(=O)Oc2c(C(C)C)cccc2C(C)C)c(C(C)C)c1 [Avasimibe(CI-1011)],111%,-15.8%
O=C(O)C(Cc1ccccc1[N+](=O)[O-])=NNc1nc(-c2ccc(Cl)c(Cl)c2)cs1 (mixture of isomers),127%,46.7%
Nc1ccc(-c2ccc3ncc4ccc(=O)n(-c5cccc(C(F)(F)F)c5)c4c3c2)cn1 [torin-2],59.5%,-9.64%
CC(C)C[C@H](NC(=O)CNC(=O)c1cc(Cl)ccc1Cl)B(O)O,82.1%,26%
